DT40 TDP1 CPT – growth inhibition of DT40 Tdp1-/-;hTDP1 cells with camptothecin (screen for TDP1 inhibitors) | Potency, µM (titrated, usually from 46.2 µM), most hits filed as inhibitors | chicken DT40 Tdp1-/-;hTDP1 cells + 20 nM CPT, ATP luminescence, 48 h | 420,000 compounds, 12% hits | AID 686979; note: nearly all actives have a fitted effect of over 55% in size
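Cell growth measured by CellTiter-Glo luminescence after a minimum 48 h, 37 C compound exposure with 20 nM CPT in Tdp1-knockout DT40 cells stably expressing hTDP1, seeded 400/well; qHTS titration format.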
HT1080NT lethal – kills 2HG-producing HT-1080-NT fibrosarcoma cells. HT-1080-NT fibrosarcoma viability, CellTiter-Glo ATP luminescence, 48 h. Potency, µM (doses to about 46.1 µM), hits mostly cytotoxic. 360,000 compounds, 1.6% hits. AID 686970;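 note: NT is the 2HG producing partner of a matched IDH1 knockdown line; nearly all actives have a fitted effect of over 55% in size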
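Viability of the 2HG-overproducing fibrosarcoma line after 48 hours of compound exposure at 37 degrees C was determined by luminescence with CellTiter-Glo, and concentration-effect curves were then fitted and categorized.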
KB-3-1 cytotox – kills parental KB-3-1 adenocarcinoma cells | KB-3-1 viability, CellTiter-Glo ATP luminescence, 72 h | Potency, µM (titrated, usually from 46.1 µM), hits mostly cytotoxic | 400,000 compounds, 1.4% hits | AID 1347075; note: nearly all actives have a fitted effect of over 60% in size
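KB-3-1 parental drug-naive adenocarcinoma cells in DMEM/10% FBS, incubated 72 h at 37 C with pin-transferred compounds across a concentration series. Viability by CellTiter-Glo luminescence; concentration-response curves fitted after normalization.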
KB-V1 MDR tox – KB-V1 MDR subline cytotoxicity. KB-V1 MDR cells viability, CellTiter-Glo, 72 h. Potency, µM (titrated, usually from 46.1 µM), actives largely listed as cytotoxic. 400,000 compounds, 3.4% hits. AID 1347076; note: nearly all actives have a fitted effect of over 60% in size
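Cytotoxicity via CellTiter-Glo luminescence after 72 h compound exposure at 37 degrees C. Cells: drug-selected KB-V1 line, DMEM phenol-red free plus 10% FBS. Compounds tested at multiple concentrations; normalized data fitted to concentration-effect curves.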
HT1080 IDH1KD tx – kills HT-1080 cells with IDH1 knockdown | Potency, µM (top dose mostly 46.1 µM), most hits filed as cytotoxic | 360,000 compounds, 2% hits | AID 686971 | HT-1080 IDH1 knockdown viability, ATP luminescence, 48 h
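CellTiter-Glo luminescence after 48 h compound exposure at 37 degrees C of IDH1-knockdown HT-1080 cells in 5% FBS RPMI. %Activity scaled between DMSO wells and cell-free media wells, with curves fitted and assigned curve classes.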
TDP1 cell noCPT – qHTS for Inhibitors of human tyrosyl-DNA phosphodiesterase 1 (TDP1): qHTS in cells in absence of CPT. 420,000 compounds, 15% hits. DT40 Tdp1-/- hTDP1 cells, no CPT, ATP luminescence, 48 h. Potency, µM (top dose mostly 46.2 µM), most hits filed as inhibitors; note: nearly all actives have a fitted effect of over 55% in size
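No-CPT arm: Tdp1-/-;hTDP1 DT40 cells (400/well) plus compounds, incubated ≥48 hr at 37 °C. Readout CellTiter-Glo luminescence.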
Hits are given with their value; – = inactive; ? = inconclusive; · = no result shown; [ ] = remark or other dose. Shown are actives, neighbours in structure and some others; about 19% of the full set was active somewhere. Calls come from the whole dose curve; as a rule, active = well fitted curve in the direction sought with a large enough effect; inconclusive = small, poorly fitted or top-dose-only effect, or another doubt; inactive = no such curve, though single readings can be large; an effect the other way counts as inactive or inconclusive.

SMILES	DT40 TDP1 CPT	HT1080NT lethal	KB-3-1 cytotox	KB-V1 MDR tox	HT1080 IDH1KD tx	TDP1 cell noCPT
COC(=O)c1ccccc1NC(=O)c1cc(=O)c2ccc(C)c(C)c2o1	–	·	?	–	·	–
CCOC(=O)c1c(NC(=O)CN2C(=O)NC3(CCC(C)CC3)C2=O)sc(C(=O)N(C)C)c1C (configuration not stated)	–	–	–	–	–	–
O=C(Cc1n[nH]c(=O)c2ccccc12)OCC(=O)c1ccccc1	–	–	?	?	–	–
O=C(Nc1nnc(-c2ccco2)o1)c1ccc([N+](=O)[O-])s1	8.2µM	?	?	?	?	9.2µM
Nc1ccn([C@@H]2O[C@H](CN=C3NS(=O)(=O)c4ccccc43)[C@@H](O)[C@H]2O)c(=O)n1	–	–	–	?	–	–
CCCNC(=O)C1(C)CCCN(Cc2cccc3ccccc23)C1 (configuration not stated)	?	–	–	–	–	?
Cc1ccc(S(=O)(=O)C[C@@H]2OC[C@H](Cc3ccccc3)N2S(=O)(=O)c2ccc(C)cc2)cc1	?	–	–	?	–	?
CC1(C)Cc2nc3sc4c(N(CCO)CCO)nnnc4c3cc2CO1	–	–	–	–	–	–
NC(=O)CCCCC1CCSS1 (configuration not stated)	–	·	·	·	·	–
Cc1cc(C(=O)COc2ccc(Cl)cc2Br)c(C)n1C	–	–	–	?	–	?
Cc1ccccc1OCC(=O)Nc1cc(-c2cccc(Br)c2)nn1-c1ccccc1	?	·	–	?	·	?
Cc1cccc2c(/C=C/c3ccc(N(C)C)cc3)ccnc12	?	·	–	–	·	?
COc1ccc(Nc2cc(C)nc(-n3nc(C)cc3C)n2)cc1Cl	0.37µM	·	·	·	·	0.15µM
CC1(C)CC(=O)c2cc(C(=O)NCCc3ccccc3)c(=O)[nH]c2C1	–	·	?	–	·	–
Cc1ccccc1N(CC(=O)NC1CCCC1)C(=O)c1oc(C(C)(C)C)cc1C	16.4µM	–	–	16.4µM	–	14.1µM
COc1ccc(CCNC(=O)C2CCCN(S(=O)(=O)c3ccc(F)cc3)C2)cc1 (configuration not stated)	?	–	–	?	–	16µM
O=C(NN1CCOCC1)c1cc(-c2ccc(Cl)c(Cl)c2)nc2ccccc12	?	–	–	–	–	1.3µM
Cc1onc(-c2ccccc2)c1C(=O)NNC(=S)NC(=O)c1ccc2c(c1)OCO2	–	?	–	?	?	1.6µM
c1ccc(-c2ccc(-n3ccnc3)cc2)cc1	26µM	?	–	?	–[9.24 µM]	?
Cc1ccc(NC(=O)c2nc[nH]c2C(=O)Nc2ccc(C)cc2)cc1	10µM	–	–	–	–	7.3µM
CC(=O)c1sc(NC(=O)c2cc(-c3ccccc3)nn2-c2ccccc2)nc1C	8.2µM	–	?	?	–	6.5µM
COc1ccc(OC)c(NC(=O)CSC2=Nc3ccccc3C3=NC(CCC(=O)NCc4ccccc4)C(=O)N23)c1 (configuration not stated)	?	·	–	–	·	?
COc1ccc(CCNC(=O)COc2cc(O)c3c(c2)OC(C)(C)CC3=O)cc1OC	?	–	–	–	–	18µM
CN(Cc1ccccc1)c1ccc(/C=C/c2nc3ccccc3s2)cc1	0.316µM	·	7.31µM	–	·	0.1µM
CN(Cc1ccccc1)C(=O)C1CCCN(Cc2ccc(Cl)cc2)C1 (configuration not stated)	–	–	?	?	–	26µM
SMILES	DT40 TDP1 CPT	HT1080NT lethal	KB-3-1 cytotox	KB-V1 MDR tox	HT1080 IDH1KD tx	TDP1 cell noCPT
COc1ccc(OC)c(NC(=O)c2cc3n(n2)C(C(F)(F)F)CC(c2ccc4c(c2)OCO4)N3)c1 (configuration not stated)	?	?	?	12µM	?	?
CC(=O)N1CCCN(Cc2cn(-c3cccc(C)c3)nc2-c2cccc(F)c2)CC1	?	–	–	–	–	16.4µM
Cc1nc2ccccc2n(CC(=O)Nc2cc(Cl)cc(Cl)c2)c1=O	9.2µM	–	–	–	–	14.6µM
O=C(c1cccs1)N1CCCc2cc(NS(=O)(=O)c3ccc(F)cc3F)ccc21	21µM	·	–	–	·	9.2µM
Cc1ccc(C)c(S(=O)(=O)N2CCN(C(C)C(=O)Nc3ccccc3-c3ccccc3)CC2)c1 (configuration not stated)	?	–	?	?	–	16µM
C[C@@H]1COC(=O)[C@@H](CC(=O)OC(C)(C)C)C/C=C\C[C@H](CC(=O)NCCO)C(=O)N1	–	–	–	–	–	–
O=C(Nc1nc2c(F)cc(F)cc2s1)c1ccco1	–	–	–	–	–	–
CC(C)c1nc(=S)c2ccccc2[nH]1	?	–	–	–	–	18µM
Cc1cccc2cc(CN(C(=O)c3ccc(C(F)(F)F)cc3)C3CC3)c(N3CCC(O)CC3)nc12	–[9.04 µM]	·	·	·	·	?
CC(=O)N1CCN(S(=O)(=O)c2cccc(C(=O)N3CCN(S(=O)(=O)c4c(C)c(C)cc(C)c4C)CC3)c2)CC1	?	–	–	–	–	21µM
C[C@H]1CN([C@@H](C)CO)C(=O)c2cc(Br)cnc2O[C@@H]1CN(C)S(=O)(=O)c1cn(C)cn1	–	–	–	?	–	–
COC(=O)/C(=N/Nc1ccccc1)N1CCCc2ccccc21	?	–	?	21µM	–	?
CCOC(=O)c1[nH]c(C)c(CCC(=O)Nc2cccc(C(F)(F)F)c2)c1C	?	·	–	–	·	?
CCN(CC)C(=O)[C@H]1CC(CC(=O)NCCC2=CCCCC2)C(=O)N2CCc3c([nH]c4ccccc34)[C@]12C (some centres not stated)	23µM	–	–	–	–	23µM
COc1ccc(/C=C2\Oc3cc(OC(=O)N4CCOCC4)ccc3C2=O)cc1	18µM	–	–	–	–	13µM
COCCCNc1nc2nonc2nc1N(C)CC1CCCN1C (configuration not stated)	–	–	–	–	–	–
Cc1cccn2c(=O)c(/C=C(\C#N)c3nc4ccccc4s3)c(Oc3ccc(Br)cc3)nc12	7.3µM	·	–	–	·	6.5µM
Cc1ccc(Cl)cc1NC(=O)Nc1cccc(OCc2cc(=O)n3ccccc3n2)c1	–	·	·	·	·	–
COc1ccc(N2C(=O)CC(Sc3nccc(C)n3)C2=O)cc1 (configuration not stated)	–	–	–	–	–	–
CC(C)CC#Cc1ccc2c(c1)O[C@H](CN(C)C(=O)Cc1ccncc1)[C@H](C)CN([C@H](C)CO)S2(=O)=O	?	–	?	–	–	26µM

Compound activity: PubChem BioAssay, National Center for Advancing Translational Sciences (NCATS)
